# High-throughput results as filed in PubChem.
# ELG1 genotoxic – genotoxicity induction in ELG1-luciferase HEK293T cells; Potency, µM (highest dose often 46 µM), for the others: at the highest dose activity change, positive = activation, actives largely listed as activators; HEK293T ELG1-luciferase reporter, luminescence, 16 h; hit rate 1.3% among 330,000; further: % of control where 0% means no effect; nearly all actives have a fitted effect of over 60% in size
#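 After overnight (16 hr) compound treatment at 37 °C, ELG1-luciferase HEK293T cells were lysed with ONE-Glo; luminescence quantified 30 min later at room temperature.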
# NPC1 promoter act – activators of NPC1 promoter; Huh7 NPC1 promoter luciferase reporter, 24 h; Potency, µM (titrated, usually from 9.22 µM), for the others: top-dose activation, usual class: activators; hit rate 2.4% among 320,000; further: % of control where 0% means no effect; nearly all actives have a fitted effect of over 60% in size
#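 Luminescence read-out of NPC1 promoter-driven luciferase in stably transfected Huh7 cells; compounds delivered in DMSO and left 24 h at 37C, 5% CO2, qHTS titration format.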
# Rab9 promoter act – Rab9 promoter activation. Huh7 Rab9 promoter-luciferase reporter, luminescence, 24 h. Potency, µM (highest dose often 9.22 µM), for the others: at the top dose activation, negative = inhibition, actives largely listed as activators. hit rate 2.8% among 320,000; further: % of control where 0% means no effect; nearly all actives have a fitted effect of over 60% in size
#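 Luminescence from Amplite-detected luciferase (10 minutes, ambient) reports Rab9 promoter activation. Before that, stable Rab9-luciferase Huh7 cells (1500/well, reduced-serum OP-MEM I plus 10% FBS) were exposed to compound for 24 hours at 37C.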
# p53 reactivation – restores transcriptional activity of mutant p53. H1299 p53-A138V BP100-luciferase reporter, luminescence, 24 h. Potency, µM (doses to about 92.2 µM), for the others: at the top dose activity change, positive = activation, actives largely listed as activators. hit rate 0.063% among 320,000. AID 504706; further: % of control where 0% means no effect; nearly all actives have a fitted effect of over 45% in size
#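 H1299 (p53-null), stable ts p53-A138V + BP100-Luc; 1000 cells/well, Opti-MEM/10% FBS; cpd 4 pt, 1:5; 24 h, 37 deg C, 5% CO2; detection reagent 10 min RT; luminescence.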
# FLuc counter – counter-screen for miR-21 project: firefly luciferase inhibitors or activators; hit rate 6.9% among 360,000; Potency, µM (series often up to 57.5 µM), inactives show at the highest dose activity change, negative = inhibition, hits mostly inhibitors; purified FLuc, Km substrates, luminescence inhibition; AID 588342;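 further: plate controls were vehicle for no effect and reference inhibitor for full effect; nearly all actives have a fitted effect of over 55% in size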
# Target sequence (P08659 whole entry, looked up): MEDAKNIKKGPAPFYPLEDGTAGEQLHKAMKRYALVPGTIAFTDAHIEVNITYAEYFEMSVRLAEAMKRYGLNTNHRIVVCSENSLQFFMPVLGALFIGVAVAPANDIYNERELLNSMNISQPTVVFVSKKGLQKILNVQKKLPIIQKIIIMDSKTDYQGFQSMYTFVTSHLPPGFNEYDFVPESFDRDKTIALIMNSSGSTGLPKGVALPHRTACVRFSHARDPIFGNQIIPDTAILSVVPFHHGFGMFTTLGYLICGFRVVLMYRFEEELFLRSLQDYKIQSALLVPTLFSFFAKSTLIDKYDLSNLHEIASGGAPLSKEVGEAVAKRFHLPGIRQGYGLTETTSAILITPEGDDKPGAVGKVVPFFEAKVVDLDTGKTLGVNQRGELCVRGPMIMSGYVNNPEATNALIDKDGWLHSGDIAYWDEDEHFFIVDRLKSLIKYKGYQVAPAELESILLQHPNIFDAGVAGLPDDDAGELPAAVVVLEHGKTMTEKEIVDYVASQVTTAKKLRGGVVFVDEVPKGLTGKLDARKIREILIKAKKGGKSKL
#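 Biochemical qHTS of compounds, final roughly 60 µM downward over six points, against 10 nM purified firefly luciferase using Km concentrations of substrates (10 uM D-luciferin, 10 uM ATP) in Tris acetate pH 7.5 buffer; luminescence output.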
# SMN2 splice enh – enhancers of SMN2 splice variant expression; HEK293 SMN2-luciferase splicing reporter, luminescence, 30-36 h; Potency, µM (top dose mostly 46.1 µM), without a hit: at the top dose activity change, positive = activation, most hits filed as activators; hit rate 2.8% among 210,000; further: % of control where 0% means no effect; nearly all actives have a fitted effect of over 55% in size
#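 HEK293 cells carry an SMN2 minigene-luciferase reporter in which exon 7 inclusion puts luciferase in frame. Cells were seeded at 2000 cells/well, attached for 10-12 hours, then exposed to compounds for 30-36 hours at 37C before ONE-Glo luminescence.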
# Numbers without * were called inactive; ? = inconclusive; / = no result shown; [ ] = dose if it differs, or a comment. The list is not random: actives were taken first. Their share in the collection is about 7.4%. The call rests on the fitted dose curve; in most records, active means well fitted curve in the direction sought with a large enough effect; inconclusive means small, poorly fitted or top-dose-only effect, or another doubt; inactive means no such curve, though single readings can be large; an effect the other way counts as inactive or inconclusive. Potency means the concentration at half of the fitted maximal effect.
SMILES,ELG1 genotoxic,NPC1 promoter act,Rab9 promoter act,p53 reactivation,FLuc counter,SMN2 splice enh
COC(=O)c1ccccc1S(=O)(=O)N1CCC(C(=O)N(C)CCOc2ccccc2)CC1,1%,-1%,-5%,-1%,5%,/
O=C(C1CC(=O)N(c2ccc3c(c2)OCCO3)C1)N1CCN(Cc2ccccc2F)CC1 (centres undefined),1%,-3%,-6%,-8%,4%,/
Cc1ccc(Nc2nc(N)c3ccccc3n2)cc1Cl,?,0.56µM*,0.63µM*,?,0.95µM*,/
Cc1c(Cl)cccc1Nc1ncccc1C(=O)O,4%,5%,-1%,26%,?,/
Cc1cc(C(=O)Nc2cccc(-c3ccc(N4CCOCC4)nn3)c2)ccc1[N+](=O)[O-],0%,?,?,2%,2.7µM*,/
O=c1c(/C=N/OCc2ccc(Cl)cc2Cl)c[nH]n1-c1cccc(Cl)n1,-5%,2%,7%,?,11µM*,-15%
CC(C)(C)c1ccc(C2=NC(=O)C(CC(=O)O)S2)cc1 (centres undefined),0%,12%,17%,10%,1.7µM*,/
Cc1cc(C(=O)CN2C(=O)C(=O)N(C3CCCC3)C2=O)c(C)n1-c1ccc(F)cc1,-9%,0%,12%,4%,-17%,-1%
CCN(CC)CCNC(=O)c1ccc(NC(=O)Nc2cccc3ccccc23)cc1,6%,-1%,-4%,-11%,-3%,/
O=C(O)c1nc2cc(Cl)c(Cl)cc2[nH]c1=O,/,/,/,/,/,-10%
COC(=O)C1=C(CSc2nnnn2C)NC(=O)NC1c1cc(C)ccc1C (centres undefined),-1%,-4%,0%,-4%,3%,25µM*
CCOC(=O)CNC(=O)CSc1nc(-c2cccc(C)c2)ns1,-4%,2%,6%,1%,24µM*,5%
CCOC(=O)c1sc(-c2ccccc2)cc1N,13µM*,?,?,?,13µM*,?
Cc1cc(C(=O)CSc2nnc(-c3cccs3)o2)c(C)n1-c1ccccc1,-6%,-5%,-12%,-14%,6.7µM*,-42%
O=C(NCCc1ccc(O)cc1)c1ccc(Cl)cc1,?,?,?,15%,12µM*,32µM*
CC(C)COc1ccc(C(=O)Nc2sc3c(c2C(=O)O)CC(C)(C)OC3)cc1,-14%,0%,-5%,1%,21µM*,/
O=C(NCc1ccccc1)C1CCC(=O)N(CCCN2CCCC2=O)C1 (centres undefined),1%,1%,-2%,18%,0%,/
CCCCC/C=C\C=C\C(O)CCCCCCCC(=O)O (centres undefined),/,/,/,/,/,0%
COc1ccc(-c2cc(C(=O)NCc3cccs3)no2)cc1,?,2.5µM*,4.5µM*,8%,?,/
CC(=O)c1ccc(OCc2ccccc2)c(C)c1O,?,16%,4%,30%,17µM*,?
COC(=O)c1cc(C)nc(Sc2ccccc2N)n1,-4%,-2%,8%,12%,12µM*,/
CC1=CC(=O)CC(C)(C)C1(O)/C=C/C(C)=C\C(=O)O (centres undefined),/,/,/,/,/,2%
Cc1cccnc1NC(=O)c1ccc(S(=O)(=O)N2CCCCCC2)cc1,-1%,2%,5%,5%,0%,/
COc1ccc(-c2nc3c(c4c2C[C@H](c2ccccc2)OC4)CN(S(=O)(=O)c2ccc(C#N)cc2)CC3)c(C)c1,/,/,/,/,/,6%[9.22 µM]
CCCOc1ccc(-c2c(C(=O)N/N=C/c3cccs3)nnn2-c2nonc2N)cc1,-5%,-4%,4%,-7%,2%,/
SMILES,ELG1 genotoxic,NPC1 promoter act,Rab9 promoter act,p53 reactivation,FLuc counter,SMN2 splice enh
Cc1cccc(NC(=O)c2ccccc2-c2ccccc2)c1,-2%,-7%,-8%,-2%,1%,-4%
CCCOc1ccc(CSc2ncn[nH]2)cc1,?,17%,26%,?,11µM*,?
CC(=O)Nc1cccc(NC(=O)CSc2nnc(NC(=O)C3CC3)s2)c1,10%,1%,4%,4%,?,/
Cc1cccc(C)c1NC(=O)CCSCCc1ccccn1,/,/,/,/,-2%,/
Cc1c(C(=O)NCc2ccoc2)oc2ccc3c(c12)C(=O)CC(C)(C)O3,?,?,?,?,8.5µM*,16µM*
O=C(CCc1c[nH]c2ccccc12)NCCc1ccc(O)cc1,0%,1%,-1%,4%,6%,/
CC1CCN(c2nc3ccccc3nc2N2CCC(C)CC2)CC1,/,/,/,/,3%,4%
COc1ccc(NC(=O)COC(=O)CCCOc2ccc(Cl)cc2Cl)cc1Cl,8%,-3%,2%,7%,15µM*,8%
COc1cc(NC(=O)C2Cc3ccccc3CN2S(C)(=O)=O)cc(OC)c1 (centres undefined),3%,-2%,-1%,-4%,2%,/
CCOc1ccc(NC(=O)CNC(=O)c2nn(-c3ccc(OC)cc3)c(=O)c3ccccc23)cc1,-12%,-2%,-3%,-10%,0%,/
CCOC(=O)C1CCCN(C(=O)c2cc(-c3ccc(F)cc3)nc3ccccc23)C1 (centres undefined),-9%,-2%,-5%,11%,15µM*,24%
CC(C)C[C@@H](N)C(=O)O,/,/,/,/,/,1%
O=C1c2ccccc2C(=O)C1(c1ccccc1)N1CCN(c2cccc(Cl)c2)CC1,/,/,/,/,-6%,-6%
c1ccc(Nc2nc(N3CCCC3)nc(N3CCCC3)n2)cc1,-9%,-1%,-4%,2%,1%,-20%
N#C/C(=C(/O)c1ccc(-c2cccc([N+](=O)[O-])c2)o1)c1nc2ccccc2s1,-4%,8%,17%,14%,3µM*,2%
CCOC(=O)N1CCc2c(sc3c2c(=O)n(Cc2ccccc2)c(=O)n3CC(=O)Nc2ccc(C)cc2C)C1,/,/,/,/,0%,-11%
Cc1n[nH]c(=S)n(/N=C/c2cccs2)c1=O,-1%,-3%,1%,-1%,3%,/
COc1ccccc1/C=C/C=N/n1c(-c2cc(C)[nH]n2)n[nH]c1=S,3%,-1%,1%,1%,21µM*,0%
O=C(COc1ccc2ccc(=O)oc2c1)Nc1ccc2c(c1)OCCO2,8%,2%,27%,9%,9.5µM*,12%
CC(C)CCN(C(=O)c1cn2ccccc2n1)c1c(N)n(Cc2ccccc2)c(=O)[nH]c1=O,-1%,1%,1%,13%,2%,/
